Screens deposited in PubChem by National Center for Advancing Translational Sciences (NCATS).
DT40 TDP1 CPT: DT40-hTDP1 cell growth loss with CPT; chicken DT40 Tdp1-/-;hTDP1 cells + 20 nM CPT, ATP luminescence, 48 h; Potency, µM (highest dose often 46.2 µM), usual class: inhibitors; 420,000 tested, 12% active; AID 686979; also: nearly all actives have a fitted effect of over 55% in size
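Chicken DT40 Tdp1-/- cells complemented with human TDP1, 400 cells/well, exposed to compounds plus 20 nM camptothecin for at least 48 h at 37 C; viability read as ATP content by CellTiter-Glo luminescence.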
IL-1B inflam inh: inhibitors of inflammasome signaling (IL-1 beta secretion); THP-1 LPS/ATP IL-1B secretion, AlphaLISA, 16 h; active compounds read low; activity change, % at 57.5 µM; 360,000 tested, 4.7% active; AID 743279; in the data active = activity change below about -50%; inconclusive = mostly about -30% to -49%
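THP-1 cells pretreated 1 hr with compounds (up to 57.5 uM final), then stimulated with LPS (250 ng/mL final) plus ATP (1.25 mM final); secreted IL-1B measured by AlphaLISA after 16 hr, decreased signal indicating inhibition.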
D3 ag: activates the human D3 dopamine receptor; P35462; D3R DiscoveRx beta-arrestin cells, luminescence, 90 min; max activation, %; 410,000 tested, 0.58% active; in the data active = max activation above about 30%
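Agonist mode: compounds and dopamine controls were applied to plated cells for 90 min at 37 degrees C after an overnight attachment at 1500 cells/well. Luminescent read-out followed 30 - 60 minutes at room temperature with DiscoveRx detection reagent.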
TDP1 cell noCPT: qHTS for Inhibitors of human tyrosyl-DNA phosphodiesterase 1 (TDP1): qHTS in cells in absence of CPT. DT40 Tdp1-/- hTDP1 cells, no CPT, ATP luminescence, 48 h. Potency, µM (top dose mostly 46.2 µM), most hits filed as inhibitors. 420,000 tested, 15% active; also: nearly all actives have a fitted effect of over 55% in size
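A cellular qHTS used chicken DT40 cells lacking endogenous Tdp1 but carrying stably transfected human TDP1. Compounds were applied without camptothecin, and cell growth kinetics were judged by ATP-dependent luminescence after ≥48 hr.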
ClpP mod: qHTS Assay for Activators of ClpP; purified B. subtilis ClpP, FRET peptide cleavage, 20 min; Potency, µM (doses to about 57.5 µM); 340,000 tested, 1.9% active; active = well fitted falling curve with a large enough effect; inconclusive = small, poorly fitted or top-dose-only effect; inactive = no such curve, though single readings can be large or run the other way; also: the source files actives as falling curves though it sought activators and does not explain the sign; nearly all actives have a fitted effect of over 65% in size
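Purified B. subtilis ClpP, 10 microg/mL final in Tris/HCl pH8 with KCl, BSA, glycerol and Tween-20, cleaved an Abz/nitrotyrosine-quenched decapeptide. Fluorescence (ex 320, em 430) was read at 0 and 20 min at room temperature. Delta was normalized to 5.8 microM ADEP and DMSO/no-enzyme controls.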
D3 antag: blocks the human D3 dopamine receptor | max response, negative = inhibition, % | 360,000 tested, 2.5% active | AID 652054 | P35462 | D3R cells, DiscoveRx beta-arrestin luminescence, antagonist mode; active compounds read low; in the data active = max response below about -50%; inconclusive = no clear call, values can overlap the other calls
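Cells expressing the human receptor were seeded at 1500 cells/well, incubated overnight at 37 degrees C in 5% CO2, then exposed to library compounds with dopamine controls for 90 minutes at 37 degrees C before luminescent detection.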
A number is an active result; i = inactive; ? = inconclusive; nt = no result given; ! = a repeat was not active. In the library only some 21% were active in any assay of this set; here they are far more common. Unless noted, calls follow the shape of the dose curve; as a rule, active = well fitted inhibition curve with a large enough effect; inconclusive = small, poorly fitted or top-dose-only effect; inactive = flat fitted curve, though single readings scatter.

SMILES	DT40 TDP1 CPT	IL-1B inflam inh	D3 ag	TDP1 cell noCPT	ClpP mod	D3 antag
NS(=O)(=O)c1cnccc1Oc1cccc(Cl)c1	i	i	i	i	nt	i
Cc1ccc(S(=O)(=O)N2CCN(C(=O)CN3C(=O)NC(C)(c4ccc5ccccc5c4)C3=O)CC2)cc1 (configuration not stated)	?	i	i	?	i	i
O=C(Nc1ccc2nc(-c3ccccc3)[nH]c2c1)c1ccco1	?	i	i	21µM	28µM	i
CC(C)Oc1ccc2c(=O)c(-c3ccccc3)coc2c1	?	i	i	18µM!	i	i
CCCCC(=O)N(C)c1c(CC)nc2c(OCCC3CCCCC3)cccn12	?	-68	i	16µM	i	-71
COc1ccc(Nc2nn3c(=O)c4cc5c(cc4nc3s2)OCO5)c(OC)c1	?	nt	i	?	i	nt
CCCCOc1cccc(C(=O)N(Cc2ccc(C)o2)c2ccccn2)c1	15µM	nt	i	9.2µM	i	nt
O=C(c1cccnc1)N1CCN(c2c(Cl)cccc2[N+](=O)[O-])CC1	i	i	i	8.2µM	i	i
COc1ccc(C(=O)c2sc(Nc3ccccc3)c(C(=O)Nc3ccc(OC)c(OC)c3)c2N)cc1	26µM	i	i	16µM	i	?
O=C(NCCCSc1ccccc1)c1cc(Cl)ccc1O	?	i	i	?	i	i
Cc1nc(-c2cccc(S(=O)(=O)N3CCCC(C)C3)c2)cs1 (configuration not stated)	14.6µM	i	i	?	i	i
O=C(COC(=O)/C=C/c1ccccc1[N+](=O)[O-])NCc1ccco1	i	i	i	i	nt	i
COc1cc(/C=N/NC(=O)CCn2cnc(-c3ccccc3)c2-c2ccccc2)ccc1O	?	i	i	18µM	nt	i
O=C(Nc1cccc(NC(=O)c2cccs2)c1)c1cccnc1	i	i	i	?	nt	i
CCOC(=O)N1CCN(C(=O)CCCn2nc(C)c3sc4ccccc4c3c2=O)CC1	?	?	i	26µM	?	i
Cc1ccc(CNC(=O)c2c(-c3ccc(F)cc3F)noc2C)o1	i	nt	i	i	i	nt
CCN(CC(=O)Nc1c(F)cccc1F)C(=O)C1CCCO1 (configuration not stated)	i	i	i	i	i	i
C[C@@]12CCC=C[C@H]1[C@H](c1ccoc1)N(Cc1ccccc1)C2=O	i	i	i	i	i	i
O=C(Nc1cccc(S(=O)(=O)N2CCCCC2)c1)c1ccc2ccccc2n1	29.1µM	i	i	20.6µM	i	i
CCCCN1Cc2cc(C(=O)c3cc(F)ccc3O)cnc2NC1=O	?	-57	i	?	i	i
CCCc1ncc(CN2CCCC(C(=O)Nc3ccc(-c4cccc(OC)c4)cc3)C2)cn1 (configuration not stated)	23.1µM	i	i	?	i	i
COc1ccc(/C=N/NC(=O)c2cc(-c3ccccc3)nc3ccccc23)cc1O	10µM	i	i	1.3µM	nt	i
CCN(CC)CCN1C(=O)c2ccccc2NC1c1cc(OC)c(OC)c(OC)c1 (configuration not stated)	i	i	i	i	13µM	i
NNC(=O)CNC(c1ccccc1)c1cc(Br)ccc1NC(=O)c1ccc(Br)cc1 (configuration not stated)	?	-63	i	i	?	i
CC(C)c1ccccc1-n1c(SCC(=O)N2CCc3ccccc3C2)nc2ccccc2c1=O	?	?	i	23µM	i	i
SMILES	DT40 TDP1 CPT	IL-1B inflam inh	D3 ag	TDP1 cell noCPT	ClpP mod	D3 antag
CN(CC(=O)Nc1ccc(Cl)c(C(F)(F)F)c1)C(=O)CCN1C(=O)C2CCCCC2C1=O (configuration not stated)	23.1µM	i	i	23.1µM	i	i
NCCC(=O)N1c2ccccc2Sc2ccc(Cl)cc21	?	?	i	?	i	i
COc1ccc(-c2cc(C(=O)N(C)CCc3ccc(OC)c(OC)c3)c3ccccc3n2)cc1	15µM	i	i	23µM	i	i
Cc1cccc(N2CCN(C(=O)CCN3C(=O)C4C5C=CC(C5)C4C3=O)CC2C)c1 (configuration not stated)	i	i	i	26µM	i	i
COc1ccc(Nc2nc(-c3cccc([N+](=O)[O-])c3)nc3ccccc23)c(OC)c1	?	i	i	18µM	i	i
CCOc1ccc(S(=O)(=O)N(CC(N)=O)c2ccc(C)cc2)cc1	i	i	i	i	i	i
Cc1ccc(O)c(Nc2nc(-c3ccccc3)nc3ccccc23)c1	i	i	i	i	i	i
Fc1ccc(-c2nc(Nc3cccc(C(F)(F)F)c3)nc3c2COc2ccccc2-3)cc1	?	nt	i	?	i	nt
CCOc1cc(/C=C/C(=O)NCCc2ccc(S(N)(=O)=O)cc2)ccc1OCC(C)C	13µM	i	i	8.2µM	i	i
Cc1cc(SCc2ccc(Cl)cc2Cl)nc(=O)[nH]1	?	i	i	10.3µM	i	i
CN(CC(=O)Nc1ccc(Cl)cc1F)S(=O)(=O)c1ccc2c(c1)n(C)c(=O)c(=O)n2C	i	nt	i	i	i	nt
Fc1ccc(-c2nnc(-n3nnc4ccccc43)c3ccccc23)cc1	?	i	i	12µM	i	i
CCOc1ccccc1N1CCN(C/C=C/c2ccc(N(C)C)cc2)CC1	?	i	i	?	28µM	i
COc1ccccc1NS(=O)(=O)c1cccc(NC(=O)c2nn(C)c(=O)c3ccccc23)c1	?	i	i	23µM	i	i
Cc1ccc(C(=O)N/N=C/C=C/c2ccccc2)cc1	i	i	i	i	nt	i
COc1ccc(OC)c(C=NN=Cc2cc(OC)ccc2OC)c1	i	i	i	?	i	i
Cc1ccc2nc(-c3ccc(C)c(NC(=O)COc4ccc(Cl)cc4)c3)oc2c1	?	nt	nt	?	i	nt
O=C(c1cc(Cl)nc2ccccc12)N1CCN(S(=O)(=O)c2cccc(C(F)(F)F)c2)CC1	i	i	i	i	nt	i
CC(C)c1ccc(S(=O)(=O)N2CCN(C(=S)NCc3ccco3)CC2)cc1	15µM	i	i	?	i	i
O=C1c2ccccc2C(=O)N1Cc1cnc(N2CCN(c3ccccc3)CC2)s1	8.2µM	i	i	12µM	nt	i
COc1ccc2c(c1OC)C(=O)OC2c1ccc(O)cc1 (configuration not stated)	18µM	nt	nt	13µM	i	nt
COc1cccc(-c2cnc3c(NC=O)cc(-c4ccc(O)c(OC)c4)cn23)c1	i	i	i	2.31µM	?	i
